# In PubChem BioAssay (NCATS):
# Results filed as inconclusive are left out. Values without a mark were called inactive. Activity calls are given as the source filed them. Calls come from the whole dose curve; as a rule, active = well fitted inhibition curve with a large enough effect; inconclusive = small, poorly fitted or top-dose-only effect; inactive = flat fitted curve, though single readings scatter.
# Tested on: CRL-7250
# Assay: Cytotoxic Profiling of Annotated Libraries Using Quantitative High-Throughput Screening (AID 1296008); note: nearly all actives have a fitted effect of over 60% in size
# Conditions: Five cell lines viability, CellTiter-Glo ATP luminescence, 48-72 h; max response: stronger effect = lower value
# In short: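 Compounds were pin-transferred onto cells and incubated 48 or 72 hr at 37 degree Celsius, 95% humidity. CellTiter-Glo was added, plates sat 10 min at room temperature, then ATP-coupled luminescence was imaged as the viability read-out.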
# % is set by controls: 0 for no effect and ±100 for the full control effect.
Compound,max response,outcome
CC(C)(C)C(=O)OCOC(=O)C1N2C(=O)CC2S(=O)(=O)C1(C)C (stereo not drawn),-2.99%,–
CN1C(CSCC(F)(F)F)Nc2cc(Cl)c(S(N)(=O)=O)cc2S1(=O)=O (stereo not drawn),-17.8%,–
COc1ccccc1N1CCN(CCN2C(=O)CC3(CCCC3)CC2=O)CC1,-8.79%,–
Nc1nnnn1-c1ccccc1,-0.0528%,–
C=CCOc1cc(Cl)ccc1C(=O)NCCN(CC)CC,-3.78%,–
OCCCc1ccccc1,-10.6%,–
CC(=O)N(CC(O)CO)c1c(I)c(C(=O)NCCO)c(I)c(C(=O)NCC(O)CO)c1I (stereo not drawn),-7.11%,–
CN1C(=O)CC(C)(c2ccccc2)C1=O (stereo not drawn),-0.376%,–
CC(C(=O)O)c1ccc(/C=C2\CCCCC2=O)cc1 (stereo not drawn),1.18%,–
O=C(COCCOCCOCC(=O)Nc1c(I)cc(I)c(C(=O)O)c1I)Nc1c(I)cc(I)c(C(=O)O)c1I,–,inactive
CCO[C@H](Cc1ccc(OCCc2ccc(OS(C)(=O)=O)cc2)cc1)C(=O)O,-4.09%,–
O=C(OCC1(COC(=O)c2cccnc2)CCCC(COC(=O)c2cccnc2)(COC(=O)c2cccnc2)C1O)c1cccnc1,-5.9%,–
OC(CCCN1CCCCC1)(c1ccccc1)c1ccccc1,-11.1%,–
C1=CC2C3C=CC(C3)C2C1 (stereo not drawn),–,inactive
C[N+]1(CC2COC(c3ccccc3)(c3ccccc3)O2)CCCCC1 (stereo not drawn),1.41%,–
CC(C)=CCC/C(C)=C/CC/C(C)=C/CCC(=O)OC/C=C(\C)CCC=C(C)C,-7.77%,–
Cc1ccc(/C=N/n2c(-c3ccccc3)csc2=S)cc1,-8.42%,–
Cc1cccc(C)c1NC(=O)c1cc(S(N)(=O)=O)c(Cl)cc1O,–,inactive
C[C@]12CCC(=O)C=C1CC[C@@H]1[C@@H]2[C@@H](O)C[C@@]2(C)[C@H]1CC[C@]2(O)C(=O)COC(=O)CCC(=O)O,-0.174%,–

Compound,max response,outcome
OCc1cccnc1,-0.394%,–
O=C(CO)[C@@H](O)[C@H](O)[C@@H](O)CO,–,inactive
CCc1cc(S(=O)(=O)O)c2cc(C(C)C)cccc1-2,4.56%,–
O=C(O)[C@H](O)[C@@H](O)[C@H](O[C@@H]1O[C@H](CO)[C@H](O)[C@H](O)[C@H]1O)[C@H](O)CO,-2.55%,–
Cc1cc(O)c2c(O)c3c(O)cccc3cc2c1,–,inactive
CCC(C(=O)NC(=O)NC(C)=O)c1ccccc1 (stereo not drawn),2.16%,–
CO/N=C(/C(=O)N[C@@H]1C(=O)N2C(C(=O)OCOC(=O)C(C)(C)C)=C(C)CS[C@H]12)c1csc(N)n1,–,inactive
CC1(C)S[C@@H]2[C@H](NC(=O)C(c3ccccc3)S(=O)(=O)O)C(=O)N2[C@H]1C(=O)O (stereo partly drawn),1.53%,–
C=CC[N+]1([C@H]2C[C@H]3[C@@H]4CC[C@H]5C[C@H](OC(C)=O)[C@@H](N6CCCCC6)C[C@]5(C)[C@H]4CC[C@]3(C)[C@H]2OC(=O)CC)CCCCC1,-0.558%,–
CCOc1ccc(NS(=O)(=O)c2ccc(N)cc2)nn1,2.59%,–
CCOC(=O)c1ccc(OCCN2C[C@H](O)[C@@H](O)[C@H](O)[C@H]2CO)cc1,-7.54%,–
Cc1ccc(O)cc1,-3.08%,–
O=P(O)(O)OCC(O)CO (stereo not drawn),-2.69%,–
COc1ccccc1OCC1CNC(=O)O1 (stereo not drawn),-7.57%,–
CN(C(=O)C(Cl)Cl)c1ccc(OC(=O)c2ccco2)cc1,4.42%,–
C[C@@]12CCC[C@H]1[C@@H]1CC[C@H]3C[C@@H](O)CC[C@]3(C)[C@H]1CC2,2.58%,–
O=C(O)CNC(=O)CNC(=O)CNC(=O)CSC(=O)c1ccccc1,-5.45%,–
CCN1CCN(C(=O)N[C@@H](C(=O)N[C@@H]2C(=O)N3[C@@H]2SC(C)(C)[C@H]3C(=O)O)c2ccccc2)C(=O)C1=O,–,inactive
CC(=O)OCC(=O)[C@@]1(O)CCC2C3CCC4=CC(=O)CC[C@]4(C)C3[C@@H](O)C[C@@]21C (stereo partly drawn),–,inactive
